Parameters in all cases: scale not given: direction of the effect not stated beside the values
Test [1] addresses Protein translocase subunit SecA (Escherichia coli (strain K12)) (UniProt P10408). The experiment in a line: Assay to Identify E. coli SecA ATPase Inhibitors. In kind it is functional. The following applies: 30 µM.
The target in test [2] is T1, Ubiquitin-activating enzyme e1, putative (Leishmania donovani (strain BPK282A1)) (UniProt E9BSI1).
T1 sequence (whole entry): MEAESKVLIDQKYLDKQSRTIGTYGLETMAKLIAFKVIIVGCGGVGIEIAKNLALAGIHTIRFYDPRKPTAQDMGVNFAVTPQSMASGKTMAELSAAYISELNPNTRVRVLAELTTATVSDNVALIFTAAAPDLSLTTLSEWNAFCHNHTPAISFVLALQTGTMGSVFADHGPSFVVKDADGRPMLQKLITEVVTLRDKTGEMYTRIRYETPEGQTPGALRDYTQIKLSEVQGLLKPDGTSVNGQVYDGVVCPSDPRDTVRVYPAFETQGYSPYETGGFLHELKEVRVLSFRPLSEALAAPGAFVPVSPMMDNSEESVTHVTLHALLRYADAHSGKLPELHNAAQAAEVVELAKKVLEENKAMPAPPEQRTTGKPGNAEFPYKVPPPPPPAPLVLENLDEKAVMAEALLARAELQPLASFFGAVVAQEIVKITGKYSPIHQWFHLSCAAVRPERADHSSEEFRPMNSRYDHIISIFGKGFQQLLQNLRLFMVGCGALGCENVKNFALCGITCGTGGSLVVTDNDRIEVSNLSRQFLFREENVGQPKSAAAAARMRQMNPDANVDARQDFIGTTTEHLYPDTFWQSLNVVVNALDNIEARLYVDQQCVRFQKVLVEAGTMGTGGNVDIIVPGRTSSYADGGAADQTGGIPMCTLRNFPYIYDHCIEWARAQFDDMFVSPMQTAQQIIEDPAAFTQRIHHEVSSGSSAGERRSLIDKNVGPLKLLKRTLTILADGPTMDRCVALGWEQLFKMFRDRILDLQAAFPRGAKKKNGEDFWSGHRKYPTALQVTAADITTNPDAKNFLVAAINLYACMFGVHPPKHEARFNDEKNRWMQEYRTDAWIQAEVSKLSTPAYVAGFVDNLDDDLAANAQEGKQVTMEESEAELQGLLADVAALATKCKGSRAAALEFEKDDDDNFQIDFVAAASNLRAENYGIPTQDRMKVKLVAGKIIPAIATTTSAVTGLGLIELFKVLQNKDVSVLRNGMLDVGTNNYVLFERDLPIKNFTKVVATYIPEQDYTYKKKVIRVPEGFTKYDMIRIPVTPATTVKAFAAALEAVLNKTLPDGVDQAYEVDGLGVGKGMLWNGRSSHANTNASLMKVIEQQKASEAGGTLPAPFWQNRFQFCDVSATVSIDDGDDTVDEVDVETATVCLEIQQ
The experiment in a line: Leishmania donovani Ubiquitin Activating Enzyme (LdE1). The test is classed as functional. The conditions noted are these: 30 µM.

In test [3] the target is AMP-activated protein kinase, AMPK (Homo sapiens) (UniProt P54646+O43741+P54619+Q9UGJ0+Q9Y478+Q13131+Q9UGI9). The test can be described thus: AMP-dependent Kinase enzyme assay. An in vitro enzyme assay that detects ADP turnover that is directly proportional to AMPK activity. This uses naive AMPK that is activated during the assay with MK-8722. In kind it is functional. The conditions noted are these: 30 µM.

Test [4] has as its target Sialic acid-binding Ig-like lectin 9 (Homo sapiens) (UniProt Q9Y336). The experiment in a line: Hs-Siglec9 ALPHAscreen SOP 20170721. The following applies: 10 µM. (In Alpha technology, singlet oxygen from a donor bead excites a nearby acceptor bead.)
The test system of the next test is Trypanosoma cruzi. The experiment in a line: Trypanosoma cruzi phosphomannomutase and mannose-1-phosphate guanylyltransferase assay. The test is classed as functional. The conditions noted are these: 10 µM.
The target of test [5] is T2, Arginase-2, mitochondrial (Homo sapiens) (UniProt P78540).
T2 sequence (whole entry): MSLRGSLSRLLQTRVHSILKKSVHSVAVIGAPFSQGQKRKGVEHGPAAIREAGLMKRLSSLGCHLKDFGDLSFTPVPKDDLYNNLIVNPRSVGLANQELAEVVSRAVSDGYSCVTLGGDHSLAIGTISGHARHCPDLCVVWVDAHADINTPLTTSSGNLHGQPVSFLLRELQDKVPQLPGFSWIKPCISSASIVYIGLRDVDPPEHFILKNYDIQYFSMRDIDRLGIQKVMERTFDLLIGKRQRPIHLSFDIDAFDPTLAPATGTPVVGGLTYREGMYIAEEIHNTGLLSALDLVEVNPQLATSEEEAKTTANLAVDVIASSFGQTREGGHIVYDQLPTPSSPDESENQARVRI
The experiment in a line: in vitro enzyme assay to detect the production of urea directly proportional to the activity of Arginase II. Further: in the data most compounds retested in dose-response had high values. The test is classed as functional. The conditions noted are these: 33.3 µM.

The target in test [6] is T3, Proteasome subunit beta (Trypanosoma cruzi) (UniProt O96673).
T3 sequence (whole entry): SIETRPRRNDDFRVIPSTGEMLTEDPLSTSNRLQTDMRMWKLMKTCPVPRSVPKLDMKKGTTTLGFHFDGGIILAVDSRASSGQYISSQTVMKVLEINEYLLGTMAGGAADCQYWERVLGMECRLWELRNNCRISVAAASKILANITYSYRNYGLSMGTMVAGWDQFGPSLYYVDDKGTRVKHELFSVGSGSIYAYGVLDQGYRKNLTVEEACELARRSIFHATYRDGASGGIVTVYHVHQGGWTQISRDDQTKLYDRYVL
The experiment in a line: Trypanosoma cruzi proteasome chymotrypsin-like activity (TcProtChymo) assay. Further: in the data most compounds retested in dose-response had high values. In kind it is functional. The following applies: 9.37 µM.

The next test is filed under the species Homo sapiens. The test can be described thus: To identify inhibition of the IFN signalling (Jak-Stat) pathway via expression of an eGFP reporter gene under the control of an IFN-stimulated response element (ISRE) containing MxA promoter. In kind it is functional. The conditions noted are these: 30 µM. (In general: Reporter assays use an easily measured gene product as a stand-in for the process of interest.)

Test [7] concerns the target T4, Tyrosyl-tRNA synthetase, putative (Trypanosoma cruzi (strain CL Brener)) (UniProt Q4DSP6).
T4 sequence (whole entry): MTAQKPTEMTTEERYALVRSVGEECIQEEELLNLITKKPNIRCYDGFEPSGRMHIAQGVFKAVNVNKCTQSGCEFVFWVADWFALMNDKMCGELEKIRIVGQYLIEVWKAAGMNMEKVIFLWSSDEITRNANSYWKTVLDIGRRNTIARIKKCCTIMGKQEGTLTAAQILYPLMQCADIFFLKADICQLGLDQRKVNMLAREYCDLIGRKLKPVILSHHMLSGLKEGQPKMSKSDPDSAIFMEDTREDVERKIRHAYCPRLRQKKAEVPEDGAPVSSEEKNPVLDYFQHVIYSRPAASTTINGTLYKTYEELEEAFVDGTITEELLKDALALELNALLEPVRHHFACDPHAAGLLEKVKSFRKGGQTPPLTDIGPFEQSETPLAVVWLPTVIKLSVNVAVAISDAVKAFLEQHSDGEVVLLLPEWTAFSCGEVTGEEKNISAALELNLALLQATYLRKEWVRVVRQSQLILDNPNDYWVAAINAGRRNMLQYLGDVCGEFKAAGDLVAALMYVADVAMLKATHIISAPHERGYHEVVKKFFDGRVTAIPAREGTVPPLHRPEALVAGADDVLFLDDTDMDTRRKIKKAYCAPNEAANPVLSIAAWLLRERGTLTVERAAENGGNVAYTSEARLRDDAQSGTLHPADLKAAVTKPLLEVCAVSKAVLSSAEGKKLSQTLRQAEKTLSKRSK
The test can be described thus: Trypanosoma cruzi tyrosyl tRNA synthetase (TcYRS) _High Tyrosine SOP. Further: in the data most compounds retested in dose-response had high values. In kind it is functional. The conditions noted are these: 30 µM.

Test [8] addresses T4, Tyrosyl-tRNA synthetase, putative (Trypanosoma cruzi (strain CL Brener)). The experiment in a line: Trypanosoma cruzi tyrosyl tRNA synthetase (TcYRS) SOP. The test is classed as functional. The following applies: 30 µM.
Test [9] deals with Chromo domain-containing protein 1 (Saccharomyces cerevisiae (strain ATCC 204508 / S288c) (Baker's yeast)) (UniProt P32657). The experiment in a line: ScCHD-1 Enzyme Inhibition Assay. Further: in the data most compounds retested in dose-response had high values. The test is classed as functional. The following applies: 30 µM.

For some assays here: Entries with a potency or affinity are not part of this list.

Percent Effect data for ten compounds are collected here from ChEMBL document CHEMBL3988442, “University of Dundee, Small-Polar-MMV Screening Library” (2021).

Chain of Protein translocase subunit SecA (Escherichia coli (strain K12)) (P10408 whole entry): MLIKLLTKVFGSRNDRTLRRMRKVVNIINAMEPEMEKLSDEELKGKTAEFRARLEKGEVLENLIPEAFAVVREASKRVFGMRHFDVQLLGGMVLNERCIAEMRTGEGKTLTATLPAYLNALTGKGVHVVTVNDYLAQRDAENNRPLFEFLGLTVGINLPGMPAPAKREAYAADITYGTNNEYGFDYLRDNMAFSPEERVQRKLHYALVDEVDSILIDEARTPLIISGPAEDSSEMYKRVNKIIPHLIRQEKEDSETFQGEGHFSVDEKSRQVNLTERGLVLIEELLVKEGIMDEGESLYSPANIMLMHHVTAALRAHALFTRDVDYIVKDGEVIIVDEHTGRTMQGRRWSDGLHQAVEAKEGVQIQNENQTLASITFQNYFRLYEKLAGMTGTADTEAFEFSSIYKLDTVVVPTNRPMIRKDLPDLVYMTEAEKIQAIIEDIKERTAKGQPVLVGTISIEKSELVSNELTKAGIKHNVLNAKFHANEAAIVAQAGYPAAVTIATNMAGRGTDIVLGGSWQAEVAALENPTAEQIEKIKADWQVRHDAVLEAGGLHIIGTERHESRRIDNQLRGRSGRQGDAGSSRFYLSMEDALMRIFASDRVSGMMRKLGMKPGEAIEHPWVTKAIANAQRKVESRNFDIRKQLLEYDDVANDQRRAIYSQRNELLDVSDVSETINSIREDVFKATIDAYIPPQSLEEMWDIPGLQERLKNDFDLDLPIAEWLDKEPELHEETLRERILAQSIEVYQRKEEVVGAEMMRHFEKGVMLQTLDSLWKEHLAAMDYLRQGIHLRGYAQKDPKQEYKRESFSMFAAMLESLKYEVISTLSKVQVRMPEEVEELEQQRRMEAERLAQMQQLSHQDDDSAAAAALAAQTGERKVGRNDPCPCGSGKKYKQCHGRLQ
Chain of Sialic acid-binding Ig-like lectin 9 (Homo sapiens) (Q9Y336 whole entry): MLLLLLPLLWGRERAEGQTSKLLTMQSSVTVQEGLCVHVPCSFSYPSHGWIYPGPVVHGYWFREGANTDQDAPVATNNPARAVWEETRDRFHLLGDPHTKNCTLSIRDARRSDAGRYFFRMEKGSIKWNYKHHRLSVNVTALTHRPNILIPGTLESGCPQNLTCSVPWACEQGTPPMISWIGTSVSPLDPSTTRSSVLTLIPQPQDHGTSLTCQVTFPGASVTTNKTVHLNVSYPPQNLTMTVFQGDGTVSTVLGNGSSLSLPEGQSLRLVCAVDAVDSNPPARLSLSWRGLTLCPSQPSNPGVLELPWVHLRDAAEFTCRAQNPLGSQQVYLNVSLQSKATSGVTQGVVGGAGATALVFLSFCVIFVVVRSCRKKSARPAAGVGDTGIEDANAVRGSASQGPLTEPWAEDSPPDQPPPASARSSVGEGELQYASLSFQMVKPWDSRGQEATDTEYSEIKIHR
Chain of Chromo domain-containing protein 1 (Saccharomyces cerevisiae (strain ATCC 204508 / S288c) (Baker's yeast)) (P32657 whole entry, the tested form may be a part): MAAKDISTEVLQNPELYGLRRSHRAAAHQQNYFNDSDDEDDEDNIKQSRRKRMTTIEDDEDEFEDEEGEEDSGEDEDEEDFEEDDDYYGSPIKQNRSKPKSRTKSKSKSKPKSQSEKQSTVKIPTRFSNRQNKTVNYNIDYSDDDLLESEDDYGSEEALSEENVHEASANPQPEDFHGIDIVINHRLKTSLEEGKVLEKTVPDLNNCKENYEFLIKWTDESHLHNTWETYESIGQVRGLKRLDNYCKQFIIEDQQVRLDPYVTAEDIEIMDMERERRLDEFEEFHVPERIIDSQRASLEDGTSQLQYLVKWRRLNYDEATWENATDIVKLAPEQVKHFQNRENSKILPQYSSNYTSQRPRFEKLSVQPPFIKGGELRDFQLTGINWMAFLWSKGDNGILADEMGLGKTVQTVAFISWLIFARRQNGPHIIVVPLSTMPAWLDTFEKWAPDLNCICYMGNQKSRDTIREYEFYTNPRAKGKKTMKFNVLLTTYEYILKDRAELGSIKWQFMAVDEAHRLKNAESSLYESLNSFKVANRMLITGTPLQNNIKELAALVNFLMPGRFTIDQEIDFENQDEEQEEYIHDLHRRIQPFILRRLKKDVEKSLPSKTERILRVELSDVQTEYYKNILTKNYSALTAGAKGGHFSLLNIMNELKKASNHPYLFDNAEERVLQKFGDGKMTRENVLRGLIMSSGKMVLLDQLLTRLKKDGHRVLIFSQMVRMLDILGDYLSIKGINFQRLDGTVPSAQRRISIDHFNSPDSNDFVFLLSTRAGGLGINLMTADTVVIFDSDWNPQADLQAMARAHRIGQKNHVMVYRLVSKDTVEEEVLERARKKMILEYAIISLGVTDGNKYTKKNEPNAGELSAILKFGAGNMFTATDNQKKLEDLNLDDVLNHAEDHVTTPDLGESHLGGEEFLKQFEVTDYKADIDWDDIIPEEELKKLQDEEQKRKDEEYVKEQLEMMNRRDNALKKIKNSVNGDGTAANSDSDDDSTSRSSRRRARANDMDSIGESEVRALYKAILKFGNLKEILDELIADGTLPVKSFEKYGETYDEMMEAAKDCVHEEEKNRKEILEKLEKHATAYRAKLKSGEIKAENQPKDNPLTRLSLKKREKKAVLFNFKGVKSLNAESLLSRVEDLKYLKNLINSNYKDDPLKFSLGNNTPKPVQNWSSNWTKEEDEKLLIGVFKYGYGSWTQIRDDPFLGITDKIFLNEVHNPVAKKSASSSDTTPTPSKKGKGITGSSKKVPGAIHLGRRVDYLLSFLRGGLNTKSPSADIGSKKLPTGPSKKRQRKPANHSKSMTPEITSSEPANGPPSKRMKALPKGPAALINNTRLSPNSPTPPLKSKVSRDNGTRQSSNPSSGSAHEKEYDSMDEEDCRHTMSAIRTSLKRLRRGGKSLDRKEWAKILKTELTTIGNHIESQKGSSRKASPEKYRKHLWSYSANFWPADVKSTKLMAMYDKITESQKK

For `COc1ccc(C(=O)NS(=O)(=O)c2cncc(Br)c2)cc1OC`, the Percent Effect in test [1] is -6.13%; in test [2], -5.41%; in [3], -4.05%; in test [4], 9.13%; with Trypanosoma cruzi it was -2.51%; in test [5] it was 0%. Moreover, the Percent Effect is 2.07% in test [6]; 24.4% in the test filed under Homo sapiens; 2.65% in test [7]; 0% in [8]; -1.34% in test [9].

As to `NS(=O)(=O)N1CCc2ccc(NC(=O)Cc3ccc(F)cc3)cc21`, the Percent Effect in test [1] was -2.62%; in [2], 2.74%; in test [3], -2.62%; in [4] it was 3.78%; in the test with Trypanosoma cruzi, 4.31%; in [5], -39.1%. The Percent Effect in [6] is 6.92%; in the test listed under Homo sapiens, 20.9%; in test [7], -3.23%; in test [8] it was 2.5%; in test [9], -1.74%.

As for `Cc1csc(C2CCCCN2C(=O)CN(C)C2CC2)n1` (stereo not given), the Percent Effect was 1.03% in test [1]; -13.9% in test [2]; 0.541% in [3]; -1.97% in test [4]; 2.56% with Trypanosoma cruzi; -2.37% in test [5]. For the same compound, the Percent Effect in test [6] was 8.75%; in the test listed under Homo sapiens it was -15.9%; in [7], 1.04%; in test [8] it was 5.06%; in test [9], 9.83%.

Regarding `Cc1c(C(=O)NC(C)C(C)C)nnn1-c1cccc2c1CCN(C)C2` (stereo not given), the Percent Effect in test [1] is -4.44%; in test [2], 10.5%; in test [3] it was -6.99%; in [4], 3.62%; in the test on Trypanosoma cruzi it was 1.85%; in test [5], -17.8%. Also, the Percent Effect in test [6] is 7.19%; in the test listed under Homo sapiens it was 3.15%; in test [7], 3.19%; in test [8], 0%; in test [9], -11.2%.

On to `CCc1cc(N[C@H]2CC[C@H](O)CC2)n2nc(C)c(C)c2n1`, for which the Percent Effect in [1] was -3.74%; in test [2], 1.39%; in test [3], 0.211%; in [4] it was -3.49%; with Trypanosoma cruzi, -2.82%; in [5] it was -0.442%. In addition, the Percent Effect is 5.09% in test [6]; -20.9% in the test listed under Homo sapiens; -9.47% in test [7]; 10.3% in test [8]; -3.52% in [9].

As for `O=C(c1cccnc1O)N(Cc1ccsc1)CC1CCCO1` (stereo not given), the Percent Effect is 0.332% in test [1]; 13.5% in [2]; -1.43% in [3]; 6.53% in [4]; 4.63% in the test on Trypanosoma cruzi; 12.9% in [5]. In addition, the Percent Effect in [6] is 12.6%; in the test listed under Homo sapiens, 15.9%; in [7] it was 5.82%; in test [8], 17.1%; in test [9] it was -0.939%.

With `Cn1cc(N2CC3(CCN(Cc4cccs4)CC3)OCC2=O)cn1`, the Percent Effect in test [1] is -0.959%; in test [2], -2.74%; in test [3], -1.55%; in test [4], 15.7%; in the test with Trypanosoma cruzi, 2.38%; in test [5], 3.19%. In addition, the Percent Effect in [6] is 3.68%; in the test listed under Homo sapiens it was 2.59%; in test [7] it was -14.6%; in test [8] it was 8.64%; in test [9], -2.76%.

Turning to `N#Cc1cc(NC(=O)c2ccccc2)ccc1N1CCC(O)CC1`, the Percent Effect in test [1] is -0.198%; in test [2], 10.8%; in [3] it was -7.93%; in test [4] it was 6.67%; with Trypanosoma cruzi it was 2.51%; in [5], 9.05%. Moreover, the Percent Effect is 10% in test [6]; -5.21% in the test listed under Homo sapiens; 1.59% in [7]; 9.76% in test [8]; -2.82% in test [9].

Turning to `CC(O)CN1CCN(C(=O)c2ccc(N(C)C)nc2)CC1` (stereo not given), the Percent Effect in test [1] is -1.4%; in [2], 33.8%; in [3], -9.23%; in test [4] it was 0.151%; with Trypanosoma cruzi, 4.68%; in test [5] it was 0%. Further, the Percent Effect is 11% in [6]; 8.66% in the test filed under Homo sapiens; 7.77% in [7]; 9.76% in test [8]; -4.89% in test [9].

Take `Cc1nccn1CCCC(=O)N1CCC(Nc2cccnn2)CC1`: the Percent Effect in [1] is -3.42%; in test [2], 5.41%; in test [3] it was -7.19%; in [4], 11.7%; in the test on Trypanosoma cruzi, 4.43%; in test [5], -1.6%. Further, the Percent Effect was 3.06% in [6]; 1.39% in the test filed under Homo sapiens; 2.46% in test [7]; 16.1% in test [8]; -8.26% in test [9].
